High-throughput results as filed in PubChem.
Only a selection was taken, and hits are over-represented in it overall.
DT40 TDP1 no CPT – qHTS for Inhibitors of human tyrosyl-DNA phosphodiesterase 1 (TDP1): qHTS in cells in absence of CPT; DT40 Tdp1-/- hTDP1 cells, no CPT, ATP luminescence, 48 h; Potency, µM (doses to about 46.2 µM), for inactives: at the highest dose activity change, negative = growth inhibition, hits mostly inhibitors; 15% of 420,000 active; AID 686978, 2013; note: potency is the fitted concentration of half-maximal effect; nearly all actives have a fitted effect of over 55% in size
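DT40 Tdp1-/-;hTDP1 cells, no CPT (DMSO vehicle only), 400 cells/well; compounds pin-transferred; ≥48 hr, 37 °C; CellTiter-Glo 30 min RT dark, luminescence read.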
IL1B secr inh – qHTS for Inhibitors of Inflammasome Signaling: IL-1-beta AlphaLISA Primary Screen | THP-1 LPS/ATP IL-1B secretion, AlphaLISA, 16 h; stronger effect = lower value | activity change, % at 57.5 µM | 4.7% of 360,000 active | AID 743279, 2014; in the data active = activity change below about -50%; inconclusive = mostly about -30% to -49%
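THP-1 cells pretreated 1 hr with compounds (up to 57.5 uM final), then stimulated with LPS (250 ng/mL final) plus ATP (1.25 mM final); secreted IL-1B measured by AlphaLISA after 16 hr, decreased signal indicating inhibition.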
DT40 TDP1 CPT – qHTS for Inhibitors of human tyrosyl-DNA phosphodiesterase 1 (TDP1): qHTS in cells in presence of CPT; chicken DT40 Tdp1-/-;hTDP1 cells + 20 nM CPT, ATP luminescence, 48 h; Potency, µM (highest dose often 46.2 µM), inactives show at the highest dose activity change, negative = growth inhibition, usual class: inhibitors; 12% of 420,000 active; AID 686979, 2013; note: potency is the fitted concentration of half-maximal effect; nearly all actives have a fitted effect of over 55% in size
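Chicken DT40 Tdp1-/- cells stably complemented with human TDP1 were seeded at 400 cells/well in medium containing 20 nM camptothecin, exposed to pin-transferred compounds, and grown at 37 °C for at least 48 hr. Viability was read as ATP luminescence.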
12-LOX inh – Primary qHTS assay for inhibitors of human arachidonate 12S-lipoxygenase (ALOX12): Round 2; Polyunsaturated fatty acid lipoxygenase ALOX12 (Homo sapiens), P18054; purified 12hLO, xylenol orange hydroperoxide absorbance; Potency, µM (highest dose often 108 µM), for the others: at the top dose activity change, negative = inhibition, usual class: inhibitors; 1.1% of 580,000 active; note: potency is the fitted concentration of half-maximal effect
Target sequence (P18054 whole entry, looked up): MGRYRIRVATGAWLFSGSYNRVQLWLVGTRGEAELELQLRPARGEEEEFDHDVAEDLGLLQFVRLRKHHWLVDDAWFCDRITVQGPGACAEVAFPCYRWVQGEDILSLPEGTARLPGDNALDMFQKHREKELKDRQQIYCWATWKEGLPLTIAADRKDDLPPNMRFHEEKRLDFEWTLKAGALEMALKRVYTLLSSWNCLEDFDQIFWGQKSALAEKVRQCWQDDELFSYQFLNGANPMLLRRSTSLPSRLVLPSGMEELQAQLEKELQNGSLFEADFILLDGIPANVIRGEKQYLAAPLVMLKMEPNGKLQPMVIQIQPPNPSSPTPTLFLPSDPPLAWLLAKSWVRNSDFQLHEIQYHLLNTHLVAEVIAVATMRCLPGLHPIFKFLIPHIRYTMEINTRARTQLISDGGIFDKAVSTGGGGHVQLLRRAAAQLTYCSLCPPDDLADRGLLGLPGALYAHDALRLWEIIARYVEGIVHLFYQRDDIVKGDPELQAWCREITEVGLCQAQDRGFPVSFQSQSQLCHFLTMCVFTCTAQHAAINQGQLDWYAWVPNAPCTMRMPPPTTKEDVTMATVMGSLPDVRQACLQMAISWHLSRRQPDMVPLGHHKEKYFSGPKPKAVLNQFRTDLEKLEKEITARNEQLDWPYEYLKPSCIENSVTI
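Hydroperoxide product was detected by ferrous iron/xylenol orange as the 573 to 405 nm absorbance ratio. Arachidonic acid at 40 uM (final) was turned over for 30 min at room temperature by 150 nM human 12hLO, pH 7.0 Hepes buffer, after 15 min compound preincubation.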
HT1080 IDH1KD tx – qHTS for induction of synthetic lethality in tumor cells producing 2HG: qHTS for the HT-1080-IDH1KD cell line; Potency, µM (series often up to 46.1 µM), without a hit: at the top dose activity, negative = toxicity, most hits filed as cytotoxic; 2% of 360,000 active; AID 686971, 2013; HT-1080 IDH1 knockdown viability, ATP luminescence, 48 h;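 note: potency is the fitted concentration of half-maximal effect; 0% = DMSO wells and -100% = cell-free medium wells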
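% activity derives from luminescence (CellTiter-Glo), normalised to DMSO and no-cell wells. HT-1080-IDH1KD cells, 750/well, had 48 h compound exposure at 37 °C.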
HT1080NT lethal – qHTS for induction of synthetic lethality in tumor cells producing 2HG: qHTS for the HT-1080-NT fibrosarcoma cell line | HT-1080-NT fibrosarcoma viability, CellTiter-Glo ATP luminescence, 48 h | 1.6% of 360,000 active | Potency, µM (highest dose often 46.1 µM), for the others: at the top dose activity, negative = less viability, most hits filed as cytotoxic;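 note: NT is the 2HG producing partner of a matched IDH1 knockdown line; potency is the fitted concentration of half-maximal effect; 0% = DMSO-treated cells and -100% = media-only wells without cells; nearly all actives have a fitted effect of over 55% in size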
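Compounds were tested in concentration-response format on HT-1080-NT cells for 48 hours at 37 degrees C. Cell viability came from CellTiter-Glo luminescence; curves were classified by r2, response magnitude and activity.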
Starred values were filed as active, the others as inactive; i = inactive; ? = inconclusive; . = no result shown. Unless noted, calls come from the whole dose curve; as a rule, active = well fitted curve in the direction sought with a large enough effect; inconclusive = small, poorly fitted or top-dose-only effect, or another doubt; inactive = no such curve, though single readings can be large; an effect the other way counts as inactive or inconclusive. Unless noted, % is set by controls: 0 for no effect and ±100 for the full control effect.

SMILES	DT40 TDP1 no CPT	IL1B secr inh	DT40 TDP1 CPT	12-LOX inh	HT1080 IDH1KD tx	HT1080NT lethal
COc1ccc2nc(NC(=O)CCc3ccc(OC)c(OC)c3)sc2c1	?	-10	-19%	1%	-14%	0%
CC(C)(C)c1ccc(-n2ncc3c2CCCC3NC(=O)CN2CCCCC2=O)cc1 (stereo not drawn)	?	12	16µM*	4%	?	?
Cc1ccc(-c2n[nH]c(=O)c3ccccc23)cc1S(=O)(=O)N1CCCCC1	.	.	.	-9%	.	.
Nc1nc(Cl)nc2c1ncn2C1CC(O)C(CO)O1 (stereo not drawn)	?	50	0.18µM*	1%	?	?
O=C(Cc1cccs1)NC1CCCC(C(F)(F)F)C1 (stereo not drawn)	.	.	.	-18%	.	.
CC1=C(C(=O)N2CCOCC2)CC(CC(=O)NC2CCCCC2)C(=O)N1Cc1ccc(C(C)(C)C)cc1 (stereo not drawn)	21µM*	-13	?	0%	-3%	17%
CC(=O)NCC(=O)NC1CCCc2c1cnn2-c1ccc(C(C)(C)C)cc1 (stereo not drawn)	4.1µM*	37	-15%	32%	-20%	-13%
CCCOc1cccc(-c2cc(C(=O)NN)c3ccccc3n2)c1	10µM*	65	9.2µM*	-19%	?	-2%
COC(=O)CCn1c(SC(C)C(=O)c2ccc(Br)cc2)nc2ccccc2c1=O (stereo not drawn)	.	.	.	-1%	.	.
CCC(=O)N(C1CCOCC1)C1CCN(S(=O)(=O)c2ccc(F)c(F)c2)CC1	.	.	.	25%	.	.
CC(=O)c1cc(C#N)c(SCC(=O)OC(C)(C)C)nc1C	?	-25	21µM*	-30%	-7%	-4%
CC1CCCCN1C(=O)Cn1ncc2c3ccccc3n(Cc3ccccc3F)c2c1=O (stereo not drawn)	9.2µM*	.	9.2µM*	-28%	.	.
N#C/C(=C\c1ccc(OCc2ccccc2)cc1)c1ccccc1	.	.	.	5%	.	.
CCn1nc(C(=O)N[C@@H](CCSC)c2nc3ccccc3[nH]2)c2ccccc2c1=O	-25%	-4	-27%	-1%	0%	-2%
Cc1nnsc1-c1nc2ccccc2n1C(CCc1ccccc1)c1nc2ccccc2[nH]1 (stereo not drawn)	?	-26	?	-22%	-30%	-2%
NC(=O)c1ccc(OCc2ccccc2)cc1	.	.	.	-2%	.	.
CC(=O)Nc1ccc(SC[C@H](Cc2ccccc2)N2CC[C@@H](N)CCC2=O)cc1	0.13µM*	.	-25%	.	.	.
Cc1cc(-c2nc3cc(NC(=O)C(C)C)ccc3o2)ccc1Br	.	.	.	-7%	.	.
Cc1cccc(C(=O)Nc2ccc(S(=O)(=O)N3CCC(c4nc5ccccc5s4)CC3)cc2)c1	?	.	-22%	0%	.	.
COc1ccc(NC(=O)N(Cc2ccc(C)cc2)Cc2ccccn2)c(OC)c1	?	14	26µM*	-2%	-9%	-2%
COC(=O)C1=C(CS(=O)(=O)c2ccccc2)NC(=O)NC1c1ccccc1 (stereo not drawn)	7%	10	-1%	-26%	26%	30%
OC1CCOC2(CCN(Cc3ccc[nH]3)CC2)C1 (stereo not drawn)	.	.	.	49%	.	.
c1ccc(CN2CCCNCC2)cc1	.	.	.	5%	.	.
O=c1c(-c2ccc(O)cc2)coc2cc(O)cc(O)c12	12µM*	-3	13µM*	?	-1%	-3%
COc1cc(OC)c(NC(=O)c2nnn(Cc3ccc(C)cc3)c2N)cc1Cl	12µM*	.	18µM*	-28%	.	.
SMILES	DT40 TDP1 no CPT	IL1B secr inh	DT40 TDP1 CPT	12-LOX inh	HT1080 IDH1KD tx	HT1080NT lethal
COc1ccc(CC(=O)Nc2ccc(-c3cn4cccc(C)c4n3)cc2)cc1OC	23µM*	-13	?	0%	-1%	2%
Cc1ccc(Cn2cc(CCC(=O)NCC(C)c3ccccc3)c3ccccc32)cc1 (stereo not drawn)	16µM*	.	?	?	.	.
CCOc1ccc(-c2nc(SCC(=O)Nc3ccc4c(c3)OCO4)c(-c3ccc(F)cc3)[nH]2)cc1	?	.	-19%	1%	.	.
CCC(C)NC(=O)CCc1c(C)nc2c(c(C)nn2-c2ccccc2)c1C (stereo not drawn)	23µM*	-3	10µM*	0%	-2%	-7%
Cc1cc(C(=O)N/N=C/C(Cl)=C/c2ccccc2)c(C)o1	21µM*	6	29µM*	23%	-20%	-8%
FC(F)(F)c1ccccc1-c1cncnc1-n1ccnc1	13%	.	3%	-12%	.	.
CCCN(CCC)CCCNC(=O)C1CCCN(Cc2nc(-c3ccc(Cl)cc3)oc2C)C1 (stereo not drawn)	9.2µM*	.	12µM*	-8%	.	.
Cc1ccc(NC(=O)CCc2c(C)nn(-c3ccc(N4CCCCC4)nn3)c2C)cc1	-18%	-2	?	21%	-17%	-8%
CCOc1cccc(C2c3c(-c4ccccc4O)n[nH]c3C(=O)N2Cc2ccncc2)c1 (stereo not drawn)	.	.	.	2%	.	.
COc1ccccc1-c1cccc([C@@H]2C[C@H]3[C@H](CON3C)CN2Cc2ccccc2)c1	21µM*	-2	?	3%	-17%	-16%
CN(c1ccccc1)S(=O)(=O)c1cccc(C(=O)N2CCN(c3ncccn3)CC2)c1	.	.	.	11%	.	.
O=C(O)c1ccc(NCc2ccc(F)cc2)cc1	.	.	.	14%	.	.
COc1c(C)cc(C(=O)C2CCCN(Cc3ccc(Oc4ncccn4)cc3)C2)cc1C (stereo not drawn)	15µM*	-11	?	-7%	0%	-4%
COC(=O)N/N=C\c1ccccc1OC/C=C/c1ccccc1	?	-65*	?	.	?	?
Cc1ccc(NC(=O)CSC2=Nc3ccccc3C3CC=NN23)c(C)c1 (stereo not drawn)	21µM*	11	21µM*	?	-3%	9%
CC(=O)NC1=NN(C(C)=O)C(c2ccc(F)cc2)S1 (stereo not drawn)	-33%	42	2.6µM*	-9%	5%	10%
